We go through 13 sequences from the supplement of paper PMC3545927.

The assay has as its target furin, P09958. The experiment in a line: furin cleavage Z-score vs untreated control; higher = more cleavage, active = 3.5 or more, inactive = 1 or less, 8 variable residues between constant flanks. In short, it runs like this: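 Abundance of DNA freed from bead-bound 8-mer peptide–cDNA fusions by purified furin was measured as sequencing read counts after PCR adapter tagging. Cutting ran 7.5, 15 or 30 min in 0.01 ml of 50 mM HEPES pH 7.5 with CaCl2 and NaCl at 1:10 enzyme:substrate. The cleavage Z-score expresses these log counts against furin-free reactions after lowess adjustment and median absolute deviation scaling.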

The list shows a part of the results. The true hit rate is not given. A number with no mark means an inactive call.

Chain of furin, P09958 (P09958 whole entry, the tested form may be a part): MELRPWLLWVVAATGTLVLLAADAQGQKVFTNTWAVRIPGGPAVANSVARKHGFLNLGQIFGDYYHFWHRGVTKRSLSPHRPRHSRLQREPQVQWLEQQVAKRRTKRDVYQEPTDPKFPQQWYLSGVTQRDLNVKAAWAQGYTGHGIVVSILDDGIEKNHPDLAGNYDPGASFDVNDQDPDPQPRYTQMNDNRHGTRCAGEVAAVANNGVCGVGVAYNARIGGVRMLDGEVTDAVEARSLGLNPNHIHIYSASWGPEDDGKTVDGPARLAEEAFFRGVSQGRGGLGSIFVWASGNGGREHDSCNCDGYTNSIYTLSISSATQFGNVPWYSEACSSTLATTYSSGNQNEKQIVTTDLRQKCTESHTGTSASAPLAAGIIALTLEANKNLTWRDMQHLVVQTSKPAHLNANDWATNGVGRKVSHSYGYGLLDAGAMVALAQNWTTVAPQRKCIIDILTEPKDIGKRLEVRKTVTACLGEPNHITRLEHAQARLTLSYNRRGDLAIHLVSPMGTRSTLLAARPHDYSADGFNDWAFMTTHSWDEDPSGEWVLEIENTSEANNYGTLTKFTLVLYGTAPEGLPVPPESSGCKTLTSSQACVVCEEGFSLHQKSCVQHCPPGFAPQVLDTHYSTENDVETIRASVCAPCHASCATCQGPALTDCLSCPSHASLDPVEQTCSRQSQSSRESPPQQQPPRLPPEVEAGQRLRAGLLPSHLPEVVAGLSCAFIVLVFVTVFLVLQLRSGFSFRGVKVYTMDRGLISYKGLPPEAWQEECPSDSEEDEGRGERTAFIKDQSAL

As for CADREVVTSTAGNASASA [HC2293], the “furin cleavage Z-score” value is 0.73 (7.5 min), -0.878 (15 min) and 0.0278 (30 min).
For CANVDQDLVGAGNASASA [HC712], in that order: -0.364, -0.928 and 0.183.
For CARHRRQIDRAGNASASA [FU5] the same measures were 8.52 (active), 9.09 (active) and 7.54 (active).
CARALAHGVRAGNASASA [HC235]: the “furin cleavage Z-score” value (7.5 min) was -1.61, the “furin cleavage Z-score” value (15 min) is -0.489 and the “furin cleavage Z-score” value (30 min) is -0.193.
For CARHRARSVRAGNASASA [HC1621] the same measures were 5.03 (active), 5.34 (active) and 5.83 (active).
For CARHRRTPDRAGNASASA [FS-2555] the same measures were 3.94 (active), 6.66 (active) and 4.45 (active).
For CACSQHLPYIAGNASASA [HC1016] the same measures were -1.19, -4.19 and -2.45.
In the case of CAGPLLCPAGAGNASASA [HC744], the “furin cleavage Z-score” value is, setting by setting: (7.5 min) -0.656; (15 min) -1.61; (30 min) -1.61.
Consider CATTPCSAHLAGNASASA [HC2478], for which the “furin cleavage Z-score” value is 0.336 (7.5 min), 0.111 (15 min) and -0.164 (30 min).
For CAVVCCSESYAGNASASA [HC2052], in that order: -0.759, -0.905 and -0.208.
For CAQRRRPTRPAGNASASA [FS-371] the same measures were -1.13, 0.703 and -0.42.
For CAQRRRSIRDAGNASASA [FS-287], in that order: 14.8 (active), 16.3 (active) and 11.3 (active).
For CAIPCRSIRDAGNASASA [FS-668], the “furin cleavage Z-score” value runs as follows: (7.5 min) 4.89 (active); (15 min) 6.2 (active); (30 min) 5.07 (active).
